Key:
Assay in all cases: log2 ratio of Biotin-Ahx-Ub-VS probe labelling (fragment/DMSO); higher = less target engagement (more negative = stronger competition), active = hit call of the paper (q ≤ 0.05, log2 ratio ≤ -1)
Conditions in all cases: compound concentration: 200 uM; treatment time: 3 h
USP42 = target: T1, USP42 (UniProt Q9H9J4)
T1 sequence (whole entry): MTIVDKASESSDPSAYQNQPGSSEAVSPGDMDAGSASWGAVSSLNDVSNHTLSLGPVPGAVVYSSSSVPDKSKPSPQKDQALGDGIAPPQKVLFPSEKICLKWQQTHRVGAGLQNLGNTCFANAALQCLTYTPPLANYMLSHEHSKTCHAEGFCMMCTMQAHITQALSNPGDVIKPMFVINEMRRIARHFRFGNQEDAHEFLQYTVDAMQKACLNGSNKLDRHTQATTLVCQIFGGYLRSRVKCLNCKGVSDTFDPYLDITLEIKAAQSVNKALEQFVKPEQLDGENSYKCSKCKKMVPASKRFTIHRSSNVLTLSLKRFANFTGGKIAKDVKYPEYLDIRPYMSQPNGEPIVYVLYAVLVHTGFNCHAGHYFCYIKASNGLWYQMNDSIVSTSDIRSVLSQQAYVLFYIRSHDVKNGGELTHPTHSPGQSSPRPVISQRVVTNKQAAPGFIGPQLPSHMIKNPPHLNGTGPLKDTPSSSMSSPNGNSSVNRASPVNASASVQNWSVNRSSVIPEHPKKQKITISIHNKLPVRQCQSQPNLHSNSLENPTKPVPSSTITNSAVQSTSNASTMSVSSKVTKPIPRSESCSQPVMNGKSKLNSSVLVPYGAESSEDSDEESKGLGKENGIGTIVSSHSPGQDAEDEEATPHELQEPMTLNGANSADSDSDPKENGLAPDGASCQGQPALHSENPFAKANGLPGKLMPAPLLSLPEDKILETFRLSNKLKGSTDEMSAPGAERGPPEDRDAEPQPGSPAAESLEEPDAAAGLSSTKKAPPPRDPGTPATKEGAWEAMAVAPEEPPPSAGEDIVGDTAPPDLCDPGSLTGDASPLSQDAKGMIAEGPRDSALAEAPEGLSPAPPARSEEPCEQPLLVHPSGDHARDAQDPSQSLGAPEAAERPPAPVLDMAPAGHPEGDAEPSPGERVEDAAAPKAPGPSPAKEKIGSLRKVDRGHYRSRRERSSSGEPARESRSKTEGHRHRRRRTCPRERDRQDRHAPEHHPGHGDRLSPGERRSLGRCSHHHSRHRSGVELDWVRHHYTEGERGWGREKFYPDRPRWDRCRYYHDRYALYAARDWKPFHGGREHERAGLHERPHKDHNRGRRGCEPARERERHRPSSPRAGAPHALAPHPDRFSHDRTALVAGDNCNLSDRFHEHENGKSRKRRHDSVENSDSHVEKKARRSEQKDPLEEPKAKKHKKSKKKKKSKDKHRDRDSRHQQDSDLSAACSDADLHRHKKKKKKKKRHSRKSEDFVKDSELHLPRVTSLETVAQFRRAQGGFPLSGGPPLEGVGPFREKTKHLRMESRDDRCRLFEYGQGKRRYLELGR
Procedure, shortened: (§1)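 The table lists average log2 ratios of fragment over vehicle, from an unpaired t-test on global-median-normalised Spectronaut label-free quantities. Proteins with ≥2 unique peptides were used. Samples were HEK293T lysate (495 µg) treated in triplicate with fragment at 200 µM or vehicle for 3 h, then with Biotin-Ahx-Ub-VS (0.5 µM final) for 1 h, with labelled DUBs NeutrAvidin-enriched and run by diaPASEF LC-MS/MS.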

USP46 = USP46 (UniProt P62068)
Sequence of USP46 (P62068 whole entry): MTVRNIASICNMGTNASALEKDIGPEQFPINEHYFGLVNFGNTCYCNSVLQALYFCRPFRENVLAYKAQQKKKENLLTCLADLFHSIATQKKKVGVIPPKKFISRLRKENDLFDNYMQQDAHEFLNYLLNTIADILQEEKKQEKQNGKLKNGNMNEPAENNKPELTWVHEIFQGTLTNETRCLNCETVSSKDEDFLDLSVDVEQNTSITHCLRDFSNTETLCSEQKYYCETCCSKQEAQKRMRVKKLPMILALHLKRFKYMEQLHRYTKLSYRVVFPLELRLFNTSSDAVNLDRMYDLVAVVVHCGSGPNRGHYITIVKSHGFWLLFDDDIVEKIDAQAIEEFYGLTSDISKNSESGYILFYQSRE
Procedure, shortened: as §1

USP47 = target: T2, USP47 (UniProt Q96K76)
T2 sequence (whole entry): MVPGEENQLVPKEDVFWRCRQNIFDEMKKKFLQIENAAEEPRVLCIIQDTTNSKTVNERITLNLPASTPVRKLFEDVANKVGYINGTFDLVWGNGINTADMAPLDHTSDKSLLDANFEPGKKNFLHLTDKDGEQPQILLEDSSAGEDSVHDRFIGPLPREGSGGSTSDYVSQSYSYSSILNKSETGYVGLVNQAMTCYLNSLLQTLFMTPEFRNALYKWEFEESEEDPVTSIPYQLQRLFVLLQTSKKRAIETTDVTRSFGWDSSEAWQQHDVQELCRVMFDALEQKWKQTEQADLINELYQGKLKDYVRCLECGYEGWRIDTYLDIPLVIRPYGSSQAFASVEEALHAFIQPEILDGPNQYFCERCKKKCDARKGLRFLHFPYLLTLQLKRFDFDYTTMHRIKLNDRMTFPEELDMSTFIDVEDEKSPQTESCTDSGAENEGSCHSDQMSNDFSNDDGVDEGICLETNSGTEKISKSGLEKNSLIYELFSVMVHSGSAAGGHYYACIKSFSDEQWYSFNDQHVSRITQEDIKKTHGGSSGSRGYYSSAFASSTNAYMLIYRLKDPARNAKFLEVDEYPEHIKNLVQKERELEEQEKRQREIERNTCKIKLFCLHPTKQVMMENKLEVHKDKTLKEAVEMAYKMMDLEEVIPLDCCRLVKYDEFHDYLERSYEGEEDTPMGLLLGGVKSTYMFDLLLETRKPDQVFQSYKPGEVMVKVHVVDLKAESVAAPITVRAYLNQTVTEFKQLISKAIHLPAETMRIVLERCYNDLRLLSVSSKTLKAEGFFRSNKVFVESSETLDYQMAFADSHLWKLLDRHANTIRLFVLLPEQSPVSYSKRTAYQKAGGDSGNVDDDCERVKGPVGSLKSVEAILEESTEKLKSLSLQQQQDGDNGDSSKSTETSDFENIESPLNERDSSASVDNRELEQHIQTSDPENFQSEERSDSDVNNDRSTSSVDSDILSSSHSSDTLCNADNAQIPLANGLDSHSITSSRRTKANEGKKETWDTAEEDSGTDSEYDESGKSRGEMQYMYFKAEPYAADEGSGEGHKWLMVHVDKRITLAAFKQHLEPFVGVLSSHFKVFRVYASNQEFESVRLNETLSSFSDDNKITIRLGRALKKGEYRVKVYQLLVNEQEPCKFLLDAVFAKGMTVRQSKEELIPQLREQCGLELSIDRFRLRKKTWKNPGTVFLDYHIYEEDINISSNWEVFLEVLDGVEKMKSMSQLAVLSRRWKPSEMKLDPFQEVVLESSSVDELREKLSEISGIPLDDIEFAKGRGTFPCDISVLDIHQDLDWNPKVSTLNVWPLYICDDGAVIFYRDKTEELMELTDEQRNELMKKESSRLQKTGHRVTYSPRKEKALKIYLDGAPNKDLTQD
Procedure, shortened: as §1

USP48 = target: T3, USP48 (UniProt Q86UV5)
T3 sequence (whole entry): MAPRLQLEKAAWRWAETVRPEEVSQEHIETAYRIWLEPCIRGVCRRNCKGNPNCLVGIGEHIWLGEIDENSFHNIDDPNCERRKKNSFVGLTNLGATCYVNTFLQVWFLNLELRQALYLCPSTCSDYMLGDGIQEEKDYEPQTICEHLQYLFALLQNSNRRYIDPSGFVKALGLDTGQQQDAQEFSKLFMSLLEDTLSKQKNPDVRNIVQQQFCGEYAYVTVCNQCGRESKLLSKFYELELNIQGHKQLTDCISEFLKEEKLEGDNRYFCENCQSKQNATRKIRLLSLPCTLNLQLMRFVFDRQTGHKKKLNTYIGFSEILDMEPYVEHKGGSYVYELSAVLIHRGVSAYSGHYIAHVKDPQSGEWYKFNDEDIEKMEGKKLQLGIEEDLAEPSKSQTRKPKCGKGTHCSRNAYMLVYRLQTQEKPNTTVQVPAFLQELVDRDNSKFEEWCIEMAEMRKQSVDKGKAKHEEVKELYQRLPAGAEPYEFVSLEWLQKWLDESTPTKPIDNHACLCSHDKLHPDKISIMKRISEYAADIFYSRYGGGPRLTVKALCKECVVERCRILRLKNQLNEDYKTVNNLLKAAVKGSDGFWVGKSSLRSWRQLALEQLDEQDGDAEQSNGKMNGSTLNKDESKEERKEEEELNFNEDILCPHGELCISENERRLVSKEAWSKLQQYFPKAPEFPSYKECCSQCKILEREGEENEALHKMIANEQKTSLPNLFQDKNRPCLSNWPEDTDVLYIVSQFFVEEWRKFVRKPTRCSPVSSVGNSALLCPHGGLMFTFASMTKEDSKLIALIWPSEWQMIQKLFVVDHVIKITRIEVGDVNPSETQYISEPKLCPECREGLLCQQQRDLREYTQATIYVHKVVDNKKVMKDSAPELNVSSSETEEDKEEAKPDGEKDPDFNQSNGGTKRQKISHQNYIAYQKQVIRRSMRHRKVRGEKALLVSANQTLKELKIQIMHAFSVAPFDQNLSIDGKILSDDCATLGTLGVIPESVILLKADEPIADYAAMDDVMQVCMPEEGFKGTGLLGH
Procedure, shortened: as §1

USP5 = target: T4, USP5 (UniProt P45974)
T4 sequence (whole entry): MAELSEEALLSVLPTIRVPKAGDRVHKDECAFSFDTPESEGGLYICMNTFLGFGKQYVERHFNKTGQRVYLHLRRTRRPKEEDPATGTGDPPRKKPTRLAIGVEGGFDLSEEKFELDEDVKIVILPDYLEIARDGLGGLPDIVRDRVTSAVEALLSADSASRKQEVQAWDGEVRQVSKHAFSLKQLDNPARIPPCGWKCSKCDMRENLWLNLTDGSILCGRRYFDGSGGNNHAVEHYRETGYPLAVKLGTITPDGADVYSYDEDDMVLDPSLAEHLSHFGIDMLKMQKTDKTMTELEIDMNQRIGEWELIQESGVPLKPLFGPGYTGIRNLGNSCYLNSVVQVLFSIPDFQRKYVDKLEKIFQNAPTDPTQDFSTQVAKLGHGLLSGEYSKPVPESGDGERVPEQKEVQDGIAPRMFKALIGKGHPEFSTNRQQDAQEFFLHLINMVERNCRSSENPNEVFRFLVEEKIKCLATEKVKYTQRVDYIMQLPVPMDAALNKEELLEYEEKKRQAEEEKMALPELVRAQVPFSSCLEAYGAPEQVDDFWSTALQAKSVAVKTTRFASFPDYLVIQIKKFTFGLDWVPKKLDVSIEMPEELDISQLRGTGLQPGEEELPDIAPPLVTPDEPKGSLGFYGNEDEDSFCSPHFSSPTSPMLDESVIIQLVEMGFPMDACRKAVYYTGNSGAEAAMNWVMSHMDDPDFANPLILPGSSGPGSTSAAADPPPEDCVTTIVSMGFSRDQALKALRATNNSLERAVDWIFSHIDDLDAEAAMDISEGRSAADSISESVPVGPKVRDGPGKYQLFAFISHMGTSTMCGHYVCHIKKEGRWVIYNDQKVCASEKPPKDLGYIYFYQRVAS
Procedure, shortened: as §1

USP54 = USP54 (UniProt Q70EL1)
Sequence of USP54 (Q70EL1 whole entry): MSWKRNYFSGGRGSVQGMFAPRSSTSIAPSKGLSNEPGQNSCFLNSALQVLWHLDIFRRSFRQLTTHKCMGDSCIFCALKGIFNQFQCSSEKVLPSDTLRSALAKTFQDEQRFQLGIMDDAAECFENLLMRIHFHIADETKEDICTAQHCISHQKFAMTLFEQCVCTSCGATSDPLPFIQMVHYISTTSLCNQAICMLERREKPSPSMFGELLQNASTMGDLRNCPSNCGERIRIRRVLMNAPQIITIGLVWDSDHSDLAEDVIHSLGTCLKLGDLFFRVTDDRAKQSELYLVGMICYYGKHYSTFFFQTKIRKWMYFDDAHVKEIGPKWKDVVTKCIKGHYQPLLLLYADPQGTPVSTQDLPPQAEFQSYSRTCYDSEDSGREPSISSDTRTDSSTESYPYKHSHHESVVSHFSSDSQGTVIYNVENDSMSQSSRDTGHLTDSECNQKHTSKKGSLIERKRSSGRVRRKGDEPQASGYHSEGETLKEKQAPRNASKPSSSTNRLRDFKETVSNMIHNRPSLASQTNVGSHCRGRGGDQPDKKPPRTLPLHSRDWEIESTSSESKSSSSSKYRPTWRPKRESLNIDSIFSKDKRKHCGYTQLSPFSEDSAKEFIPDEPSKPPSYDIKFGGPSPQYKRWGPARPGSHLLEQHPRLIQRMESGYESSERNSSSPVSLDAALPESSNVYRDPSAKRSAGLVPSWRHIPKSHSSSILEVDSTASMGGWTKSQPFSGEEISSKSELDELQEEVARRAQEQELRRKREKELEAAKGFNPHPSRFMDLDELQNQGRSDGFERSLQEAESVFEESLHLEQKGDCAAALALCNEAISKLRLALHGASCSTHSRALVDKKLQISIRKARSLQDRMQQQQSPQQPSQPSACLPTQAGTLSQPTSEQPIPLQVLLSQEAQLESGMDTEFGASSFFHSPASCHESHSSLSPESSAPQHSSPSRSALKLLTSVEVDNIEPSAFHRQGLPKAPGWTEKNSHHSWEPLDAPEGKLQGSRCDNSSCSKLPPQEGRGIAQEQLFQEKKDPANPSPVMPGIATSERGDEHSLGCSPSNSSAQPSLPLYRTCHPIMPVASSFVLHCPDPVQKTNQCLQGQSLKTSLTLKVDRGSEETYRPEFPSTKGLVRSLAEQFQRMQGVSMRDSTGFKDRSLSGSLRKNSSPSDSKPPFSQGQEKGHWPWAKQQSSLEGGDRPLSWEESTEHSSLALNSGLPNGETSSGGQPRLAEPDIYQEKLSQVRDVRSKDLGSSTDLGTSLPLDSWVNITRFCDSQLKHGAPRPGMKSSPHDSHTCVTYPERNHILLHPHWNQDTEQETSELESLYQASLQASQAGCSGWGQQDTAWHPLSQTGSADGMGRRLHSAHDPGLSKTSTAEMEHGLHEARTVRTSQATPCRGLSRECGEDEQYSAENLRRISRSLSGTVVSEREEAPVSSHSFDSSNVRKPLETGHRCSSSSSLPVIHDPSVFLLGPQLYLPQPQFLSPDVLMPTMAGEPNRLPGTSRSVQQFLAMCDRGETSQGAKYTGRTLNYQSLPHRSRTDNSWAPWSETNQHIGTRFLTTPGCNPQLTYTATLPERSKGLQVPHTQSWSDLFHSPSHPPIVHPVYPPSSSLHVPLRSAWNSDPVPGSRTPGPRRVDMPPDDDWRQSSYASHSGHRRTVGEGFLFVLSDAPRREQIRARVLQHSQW
Procedure, shortened: as §1

USP7 = USP7 (UniProt Q93009)
Procedure, shortened: as §1

USP8 = target: T5, USP8 (UniProt P40818)
T5 sequence (whole entry): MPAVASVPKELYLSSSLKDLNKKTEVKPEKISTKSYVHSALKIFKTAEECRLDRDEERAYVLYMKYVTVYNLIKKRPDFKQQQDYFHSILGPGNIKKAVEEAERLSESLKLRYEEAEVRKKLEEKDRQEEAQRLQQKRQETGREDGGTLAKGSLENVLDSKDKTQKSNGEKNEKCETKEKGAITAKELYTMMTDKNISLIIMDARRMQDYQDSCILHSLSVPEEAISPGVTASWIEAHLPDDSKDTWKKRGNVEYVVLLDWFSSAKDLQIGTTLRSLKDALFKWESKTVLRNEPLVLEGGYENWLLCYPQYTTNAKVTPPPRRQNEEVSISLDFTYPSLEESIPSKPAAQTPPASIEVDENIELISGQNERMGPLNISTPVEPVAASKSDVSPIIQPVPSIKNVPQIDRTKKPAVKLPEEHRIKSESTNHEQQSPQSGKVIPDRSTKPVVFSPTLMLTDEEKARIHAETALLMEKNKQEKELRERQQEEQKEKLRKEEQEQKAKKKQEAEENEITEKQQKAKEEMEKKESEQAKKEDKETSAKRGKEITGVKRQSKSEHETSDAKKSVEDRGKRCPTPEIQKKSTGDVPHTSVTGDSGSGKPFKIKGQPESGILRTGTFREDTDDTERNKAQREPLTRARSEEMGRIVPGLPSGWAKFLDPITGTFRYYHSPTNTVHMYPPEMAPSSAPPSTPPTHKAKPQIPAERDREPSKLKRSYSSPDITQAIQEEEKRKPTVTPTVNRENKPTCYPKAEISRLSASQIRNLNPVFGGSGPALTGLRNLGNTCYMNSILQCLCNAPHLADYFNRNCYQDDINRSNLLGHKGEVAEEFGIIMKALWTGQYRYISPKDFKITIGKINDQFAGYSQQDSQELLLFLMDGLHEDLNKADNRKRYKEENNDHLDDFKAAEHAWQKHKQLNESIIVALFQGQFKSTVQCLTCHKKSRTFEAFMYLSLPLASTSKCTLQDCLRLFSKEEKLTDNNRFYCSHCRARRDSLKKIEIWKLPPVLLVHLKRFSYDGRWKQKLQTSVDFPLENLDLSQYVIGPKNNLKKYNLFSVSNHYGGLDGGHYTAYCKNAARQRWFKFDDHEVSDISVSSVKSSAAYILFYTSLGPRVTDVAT
Procedure, shortened: as §1

USP9X = USP9X (UniProt Q93008)
Sequence of USP9X (Q93008 whole entry): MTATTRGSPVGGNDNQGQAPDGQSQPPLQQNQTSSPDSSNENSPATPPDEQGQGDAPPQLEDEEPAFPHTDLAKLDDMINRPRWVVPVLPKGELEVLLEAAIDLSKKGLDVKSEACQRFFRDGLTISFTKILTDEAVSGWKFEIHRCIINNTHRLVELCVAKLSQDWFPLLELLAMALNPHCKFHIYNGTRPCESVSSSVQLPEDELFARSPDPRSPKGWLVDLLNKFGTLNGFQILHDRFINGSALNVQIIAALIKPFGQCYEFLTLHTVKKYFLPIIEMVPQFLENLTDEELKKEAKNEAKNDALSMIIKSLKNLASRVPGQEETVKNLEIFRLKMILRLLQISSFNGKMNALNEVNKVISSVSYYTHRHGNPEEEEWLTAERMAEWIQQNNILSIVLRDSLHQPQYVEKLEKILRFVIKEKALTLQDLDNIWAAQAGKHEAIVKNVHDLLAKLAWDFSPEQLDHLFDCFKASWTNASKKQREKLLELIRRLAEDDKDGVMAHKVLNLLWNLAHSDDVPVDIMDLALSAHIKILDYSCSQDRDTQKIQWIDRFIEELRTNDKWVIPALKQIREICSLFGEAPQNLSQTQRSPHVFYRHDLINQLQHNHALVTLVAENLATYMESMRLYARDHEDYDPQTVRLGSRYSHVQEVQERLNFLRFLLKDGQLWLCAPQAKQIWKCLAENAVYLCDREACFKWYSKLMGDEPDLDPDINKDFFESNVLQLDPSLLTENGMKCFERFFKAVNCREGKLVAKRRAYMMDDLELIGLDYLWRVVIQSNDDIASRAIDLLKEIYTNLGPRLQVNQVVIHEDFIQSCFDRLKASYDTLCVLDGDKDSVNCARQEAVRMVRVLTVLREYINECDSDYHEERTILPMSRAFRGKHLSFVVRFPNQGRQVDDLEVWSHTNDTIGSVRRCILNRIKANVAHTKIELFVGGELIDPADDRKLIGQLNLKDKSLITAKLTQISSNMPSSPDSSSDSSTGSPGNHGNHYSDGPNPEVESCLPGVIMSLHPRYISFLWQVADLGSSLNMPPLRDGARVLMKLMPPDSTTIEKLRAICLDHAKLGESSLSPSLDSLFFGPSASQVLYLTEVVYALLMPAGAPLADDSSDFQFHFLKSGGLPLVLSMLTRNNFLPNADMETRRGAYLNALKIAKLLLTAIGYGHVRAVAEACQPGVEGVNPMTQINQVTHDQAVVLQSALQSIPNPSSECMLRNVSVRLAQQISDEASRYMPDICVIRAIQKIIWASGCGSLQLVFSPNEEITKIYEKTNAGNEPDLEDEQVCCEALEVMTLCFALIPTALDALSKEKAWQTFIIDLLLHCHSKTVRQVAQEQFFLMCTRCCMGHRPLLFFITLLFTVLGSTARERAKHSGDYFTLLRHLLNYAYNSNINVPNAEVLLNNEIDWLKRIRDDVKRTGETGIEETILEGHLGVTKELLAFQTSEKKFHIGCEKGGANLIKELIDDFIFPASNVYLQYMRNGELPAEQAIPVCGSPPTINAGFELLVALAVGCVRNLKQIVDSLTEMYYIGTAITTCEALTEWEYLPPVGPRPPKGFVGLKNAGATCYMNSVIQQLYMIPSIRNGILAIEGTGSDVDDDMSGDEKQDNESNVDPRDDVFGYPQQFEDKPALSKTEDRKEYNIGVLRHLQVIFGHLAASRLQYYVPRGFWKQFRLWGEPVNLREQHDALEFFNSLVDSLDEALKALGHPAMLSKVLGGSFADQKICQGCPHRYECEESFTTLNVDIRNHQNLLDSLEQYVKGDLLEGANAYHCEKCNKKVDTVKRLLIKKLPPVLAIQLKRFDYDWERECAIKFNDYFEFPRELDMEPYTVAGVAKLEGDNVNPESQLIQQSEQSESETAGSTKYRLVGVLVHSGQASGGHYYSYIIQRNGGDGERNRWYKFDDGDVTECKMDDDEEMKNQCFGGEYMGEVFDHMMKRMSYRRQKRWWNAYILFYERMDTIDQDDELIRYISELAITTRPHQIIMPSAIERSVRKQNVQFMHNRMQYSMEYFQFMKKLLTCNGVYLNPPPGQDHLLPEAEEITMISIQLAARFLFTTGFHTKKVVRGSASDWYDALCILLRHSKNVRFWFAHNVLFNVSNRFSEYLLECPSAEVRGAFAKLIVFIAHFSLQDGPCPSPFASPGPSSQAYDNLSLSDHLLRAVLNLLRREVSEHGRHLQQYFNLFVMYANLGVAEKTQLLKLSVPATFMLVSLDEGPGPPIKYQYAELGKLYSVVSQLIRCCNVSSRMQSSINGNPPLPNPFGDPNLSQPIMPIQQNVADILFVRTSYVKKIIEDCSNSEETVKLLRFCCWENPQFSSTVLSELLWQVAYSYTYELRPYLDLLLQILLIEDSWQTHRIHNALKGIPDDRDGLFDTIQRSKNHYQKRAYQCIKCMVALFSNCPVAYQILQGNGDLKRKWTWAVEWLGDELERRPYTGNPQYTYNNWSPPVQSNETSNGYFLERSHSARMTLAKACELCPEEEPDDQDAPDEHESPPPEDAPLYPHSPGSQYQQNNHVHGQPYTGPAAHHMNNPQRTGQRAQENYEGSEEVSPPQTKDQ
Procedure, shortened: as §1

UniProt O00487 = target: UniProt O00487
Sequence of UniProt O00487 (O00487 whole entry): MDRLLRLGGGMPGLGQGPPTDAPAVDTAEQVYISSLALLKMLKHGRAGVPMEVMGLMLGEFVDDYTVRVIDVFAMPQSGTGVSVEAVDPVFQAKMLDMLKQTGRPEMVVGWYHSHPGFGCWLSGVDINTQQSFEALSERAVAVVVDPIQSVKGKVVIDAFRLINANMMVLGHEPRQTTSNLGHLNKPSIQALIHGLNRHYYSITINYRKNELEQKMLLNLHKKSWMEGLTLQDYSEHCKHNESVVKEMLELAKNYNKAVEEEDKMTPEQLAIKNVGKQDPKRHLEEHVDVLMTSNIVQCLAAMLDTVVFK
Procedure, shortened: as §1

Measured: log2 ratio of Biotin-Ahx-Ub-VS probe labelling

O=C(CCl)N1CCC(c2ccn[nH]2)C1 (stereo not given)
inactive: USP42 -0.237 | USP46 -0.0632 | USP47 -0.0366 | USP48 -0.675 | USP5 -0.0093 | USP54 -0.0323 | USP7 -0.384 | USP8 -0.487 | USP9X -0.391 | UniProt O00487 0.0518
